Drawing on publication PMC7862700, “An all-to-all approach to the identification of sequence-specific readers for epigenetic DNA modifications on cytosine”, this text covers binding signal for one sequence.

What all share (assay): DAPPL (digital affinity profiling via proximity ligation, sequencing); 10 mM Tris-HCl pH 7.5, 50 mM NaCl, 1 mM DTT, 4% glycerol, room temperature, 30 min; GST-TFs on glutathione beads, 16-mer random dsDNA library, 0.1% formaldehyde crosslink after washing; high values mean tight binding
Holding throughout (conditions): protein: recombinant; tags: N-terminal GST; dsDNA, one strand shown

One experiment deals with T1, ELK1 (Homo sapiens, UniProt P19419 1-428).
T1 sequence: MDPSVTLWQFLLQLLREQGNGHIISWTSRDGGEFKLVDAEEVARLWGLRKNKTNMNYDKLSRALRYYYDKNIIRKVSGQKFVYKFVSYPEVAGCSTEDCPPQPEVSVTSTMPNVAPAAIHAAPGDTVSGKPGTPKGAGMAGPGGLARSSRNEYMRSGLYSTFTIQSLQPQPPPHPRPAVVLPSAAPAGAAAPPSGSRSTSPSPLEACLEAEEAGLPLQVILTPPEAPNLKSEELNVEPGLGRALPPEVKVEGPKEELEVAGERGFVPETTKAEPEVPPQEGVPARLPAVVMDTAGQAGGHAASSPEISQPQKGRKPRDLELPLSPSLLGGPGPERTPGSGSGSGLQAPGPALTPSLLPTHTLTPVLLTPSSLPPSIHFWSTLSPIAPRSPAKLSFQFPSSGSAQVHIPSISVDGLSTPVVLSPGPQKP
Summed up:
(§1)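 GST fusions of human transcription factors were expressed in yeast and captured with glutathione beads. Once given DNA barcodes and pooled alongside a tag-only sample, they were incubated for 30 min at room temperature with 200 nmole of a random double-stranded 16-mer DNA library in Tris/NaCl/DTT/glycerol buffer, then washed, crosslinked (0.1% formaldehyde), proximity-ligated, PCR-amplified and sequenced on an Illumina NextSeq500. The binding signal of each hexamer is its read frequency for a factor divided by its frequency for the tag-only sample.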

A further experiment deals with T2, GABPA (Homo sapiens, UniProt Q06546 1-454).
T2 sequence: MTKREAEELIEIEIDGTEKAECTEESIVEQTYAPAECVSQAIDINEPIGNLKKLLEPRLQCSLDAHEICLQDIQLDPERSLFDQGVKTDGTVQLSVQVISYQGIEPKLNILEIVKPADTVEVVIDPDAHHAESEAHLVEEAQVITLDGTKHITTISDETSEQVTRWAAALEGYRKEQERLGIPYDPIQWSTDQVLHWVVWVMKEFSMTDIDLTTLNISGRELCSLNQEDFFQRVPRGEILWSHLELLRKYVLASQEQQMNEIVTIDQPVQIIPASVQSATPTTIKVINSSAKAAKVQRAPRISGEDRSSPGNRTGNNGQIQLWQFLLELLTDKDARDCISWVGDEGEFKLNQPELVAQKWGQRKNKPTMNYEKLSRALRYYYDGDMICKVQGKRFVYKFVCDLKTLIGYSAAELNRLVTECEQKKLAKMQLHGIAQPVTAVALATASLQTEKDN
Summed up:
as §1

Another experiment deals with T3, ERG (Homo sapiens, UniProt P11308 1-479).
T3 sequence: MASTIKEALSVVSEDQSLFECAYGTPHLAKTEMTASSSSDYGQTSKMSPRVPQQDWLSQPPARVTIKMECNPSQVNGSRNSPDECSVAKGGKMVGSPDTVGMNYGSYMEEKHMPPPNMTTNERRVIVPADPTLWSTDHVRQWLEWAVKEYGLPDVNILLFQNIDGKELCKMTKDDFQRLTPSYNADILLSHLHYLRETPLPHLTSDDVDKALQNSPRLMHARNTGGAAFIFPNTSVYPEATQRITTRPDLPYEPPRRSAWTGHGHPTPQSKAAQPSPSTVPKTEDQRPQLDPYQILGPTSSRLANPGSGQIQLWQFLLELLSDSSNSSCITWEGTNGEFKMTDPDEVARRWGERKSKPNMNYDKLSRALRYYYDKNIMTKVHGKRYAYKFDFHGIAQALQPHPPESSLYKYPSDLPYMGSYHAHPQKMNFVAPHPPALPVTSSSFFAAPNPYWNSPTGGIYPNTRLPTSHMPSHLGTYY
Summed up:
as §1

A further experiment deals with ELF1 (Homo sapiens, UniProt P32519 1-619). The procedure, abridged: as §1
For the next experiment, the target named is T4, EHF (Homo sapiens, UniProt Q9NZC4 1-300).
T4 sequence: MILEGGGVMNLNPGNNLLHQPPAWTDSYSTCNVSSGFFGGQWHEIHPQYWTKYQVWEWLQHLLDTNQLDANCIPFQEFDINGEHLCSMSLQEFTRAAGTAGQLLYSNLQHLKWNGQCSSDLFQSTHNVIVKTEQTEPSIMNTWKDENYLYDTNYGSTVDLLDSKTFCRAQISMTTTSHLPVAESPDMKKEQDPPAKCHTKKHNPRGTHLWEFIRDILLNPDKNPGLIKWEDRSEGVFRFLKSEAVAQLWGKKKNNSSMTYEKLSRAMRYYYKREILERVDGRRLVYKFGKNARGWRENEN
Summed up:
as §1

The next experiment has as its target SPIB (Homo sapiens, UniProt Q01892 1-262). The procedure, abridged: as §1
The next experiment concerns the target T5, FEV (Homo sapiens, UniProt Q99581 1-238).
T5 sequence: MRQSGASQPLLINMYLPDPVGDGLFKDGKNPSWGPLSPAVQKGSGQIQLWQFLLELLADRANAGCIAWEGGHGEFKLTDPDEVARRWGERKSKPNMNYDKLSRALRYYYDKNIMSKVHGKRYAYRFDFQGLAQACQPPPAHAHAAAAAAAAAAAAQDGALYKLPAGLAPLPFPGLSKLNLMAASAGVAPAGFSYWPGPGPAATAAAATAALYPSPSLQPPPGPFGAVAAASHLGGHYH
The procedure, abridged:
as §1

The next experiment deals with ETV5 (Homo sapiens, UniProt P41161 1-510). Summed up:
as §1

The next experiment concerns the target ELF4 (Homo sapiens, UniProt Q99607 1-663). Summed up:
as §1

The next experiment deals with T6, ELK4 (Homo sapiens, UniProt P28324-2 1-405).
T6 sequence: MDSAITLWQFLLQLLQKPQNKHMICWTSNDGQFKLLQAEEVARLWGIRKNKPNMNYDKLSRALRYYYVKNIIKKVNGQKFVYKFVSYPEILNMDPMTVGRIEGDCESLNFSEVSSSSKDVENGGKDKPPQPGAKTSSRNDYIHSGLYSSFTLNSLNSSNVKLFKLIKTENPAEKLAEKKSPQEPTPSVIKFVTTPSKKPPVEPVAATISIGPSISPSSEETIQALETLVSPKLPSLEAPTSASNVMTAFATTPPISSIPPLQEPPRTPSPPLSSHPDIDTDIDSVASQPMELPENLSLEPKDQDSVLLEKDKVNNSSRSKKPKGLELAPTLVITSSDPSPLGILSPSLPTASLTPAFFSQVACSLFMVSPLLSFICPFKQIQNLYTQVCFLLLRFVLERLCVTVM
Summed up:
as §1

The target in another experiment is T7, ETV2 (Homo sapiens, UniProt O00321 1-342).
T7 sequence: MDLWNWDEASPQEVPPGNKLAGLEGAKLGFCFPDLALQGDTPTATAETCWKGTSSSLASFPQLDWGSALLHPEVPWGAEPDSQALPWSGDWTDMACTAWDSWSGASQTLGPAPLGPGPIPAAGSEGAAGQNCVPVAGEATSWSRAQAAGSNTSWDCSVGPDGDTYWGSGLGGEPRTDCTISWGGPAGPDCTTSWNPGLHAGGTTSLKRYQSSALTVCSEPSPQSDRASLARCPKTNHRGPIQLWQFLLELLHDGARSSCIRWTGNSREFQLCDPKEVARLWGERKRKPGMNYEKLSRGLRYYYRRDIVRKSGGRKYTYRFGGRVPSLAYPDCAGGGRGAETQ
Summed up: as §1

The next experiment addresses ETV1 (Homo sapiens, UniProt P50549 1-477). Summed up:
as §1

The target in the next experiment is T8, ERF (Homo sapiens, UniProt P50548 1-548).
T8 sequence: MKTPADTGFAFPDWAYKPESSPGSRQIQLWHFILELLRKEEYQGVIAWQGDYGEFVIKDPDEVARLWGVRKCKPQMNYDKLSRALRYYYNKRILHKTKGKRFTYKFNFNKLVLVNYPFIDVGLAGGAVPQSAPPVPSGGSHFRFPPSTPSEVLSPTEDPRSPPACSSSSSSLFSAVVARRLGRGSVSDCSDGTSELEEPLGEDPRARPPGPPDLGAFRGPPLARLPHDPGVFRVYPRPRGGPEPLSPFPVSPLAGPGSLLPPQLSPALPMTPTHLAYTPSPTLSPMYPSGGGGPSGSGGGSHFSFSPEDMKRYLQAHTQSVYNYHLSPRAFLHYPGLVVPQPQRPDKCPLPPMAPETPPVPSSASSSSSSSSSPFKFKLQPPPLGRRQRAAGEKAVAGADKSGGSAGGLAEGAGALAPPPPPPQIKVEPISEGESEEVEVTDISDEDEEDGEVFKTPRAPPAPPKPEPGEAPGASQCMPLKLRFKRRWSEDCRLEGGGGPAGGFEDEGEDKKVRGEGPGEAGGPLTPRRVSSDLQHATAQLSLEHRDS
The procedure, abridged: as §1

The target of a further experiment is T9, ETS2 (Homo sapiens, UniProt P15036 1-469).
T9 sequence: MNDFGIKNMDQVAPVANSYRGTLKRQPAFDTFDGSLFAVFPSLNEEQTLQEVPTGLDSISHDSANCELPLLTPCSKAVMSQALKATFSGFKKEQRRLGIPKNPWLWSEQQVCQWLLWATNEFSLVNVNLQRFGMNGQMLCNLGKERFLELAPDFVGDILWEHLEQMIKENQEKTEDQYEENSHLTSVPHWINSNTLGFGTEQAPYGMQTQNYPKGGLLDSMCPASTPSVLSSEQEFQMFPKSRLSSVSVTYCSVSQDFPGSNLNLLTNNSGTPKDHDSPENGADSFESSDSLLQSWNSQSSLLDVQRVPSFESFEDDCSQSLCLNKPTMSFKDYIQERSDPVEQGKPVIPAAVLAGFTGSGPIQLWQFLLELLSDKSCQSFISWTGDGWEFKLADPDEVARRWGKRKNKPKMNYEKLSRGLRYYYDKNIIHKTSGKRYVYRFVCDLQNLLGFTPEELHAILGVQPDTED
The procedure, abridged:
as §1

Another experiment concerns the target T10, SPDEF (Homo sapiens, UniProt O95238 1-335).
T10 sequence: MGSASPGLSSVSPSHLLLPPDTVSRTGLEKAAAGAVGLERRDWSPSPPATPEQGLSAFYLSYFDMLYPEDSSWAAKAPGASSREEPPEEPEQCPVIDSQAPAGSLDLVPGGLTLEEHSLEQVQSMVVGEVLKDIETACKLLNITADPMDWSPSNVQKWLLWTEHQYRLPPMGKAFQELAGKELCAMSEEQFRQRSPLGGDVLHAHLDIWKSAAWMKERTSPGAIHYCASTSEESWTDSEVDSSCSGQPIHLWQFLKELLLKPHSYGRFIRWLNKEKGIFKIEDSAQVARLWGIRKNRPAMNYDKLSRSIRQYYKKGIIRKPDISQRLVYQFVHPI
The procedure, abridged:
as §1

The target in another experiment is T11, ETV7 (Homo sapiens, UniProt Q9Y603 1-341).
T11 sequence: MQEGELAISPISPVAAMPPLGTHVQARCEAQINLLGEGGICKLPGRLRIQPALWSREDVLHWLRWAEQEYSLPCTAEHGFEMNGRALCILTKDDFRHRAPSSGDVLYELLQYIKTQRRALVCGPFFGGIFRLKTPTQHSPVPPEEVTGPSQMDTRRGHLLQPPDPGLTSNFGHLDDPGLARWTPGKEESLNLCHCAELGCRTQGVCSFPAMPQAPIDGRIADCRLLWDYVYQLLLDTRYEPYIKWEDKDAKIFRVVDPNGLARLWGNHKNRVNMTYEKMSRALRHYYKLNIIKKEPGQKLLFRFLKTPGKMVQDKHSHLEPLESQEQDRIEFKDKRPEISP
The procedure, abridged:
as §1

The next experiment deals with ETV6 (Homo sapiens, UniProt P41212 1-452). The procedure, abridged:
as §1

ELF4, sequence (Q99607 whole entry): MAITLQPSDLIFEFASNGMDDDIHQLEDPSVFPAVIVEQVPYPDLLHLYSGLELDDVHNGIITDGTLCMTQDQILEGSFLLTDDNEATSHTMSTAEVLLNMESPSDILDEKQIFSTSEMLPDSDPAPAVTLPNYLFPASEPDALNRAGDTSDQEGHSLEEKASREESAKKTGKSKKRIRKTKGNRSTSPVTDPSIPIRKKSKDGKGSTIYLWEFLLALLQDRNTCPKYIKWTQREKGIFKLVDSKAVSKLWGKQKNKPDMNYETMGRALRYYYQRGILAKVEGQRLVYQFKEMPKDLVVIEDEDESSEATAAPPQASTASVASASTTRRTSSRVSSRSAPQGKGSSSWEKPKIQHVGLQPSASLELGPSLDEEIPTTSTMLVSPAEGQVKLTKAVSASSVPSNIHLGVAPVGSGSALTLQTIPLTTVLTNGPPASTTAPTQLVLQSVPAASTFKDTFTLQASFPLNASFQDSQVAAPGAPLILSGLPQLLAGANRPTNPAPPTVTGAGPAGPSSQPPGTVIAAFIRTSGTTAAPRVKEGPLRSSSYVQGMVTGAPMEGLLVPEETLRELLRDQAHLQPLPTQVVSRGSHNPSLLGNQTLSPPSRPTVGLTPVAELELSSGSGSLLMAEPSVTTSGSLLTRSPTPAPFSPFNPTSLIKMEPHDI
ETV6, sequence (P41212 whole entry): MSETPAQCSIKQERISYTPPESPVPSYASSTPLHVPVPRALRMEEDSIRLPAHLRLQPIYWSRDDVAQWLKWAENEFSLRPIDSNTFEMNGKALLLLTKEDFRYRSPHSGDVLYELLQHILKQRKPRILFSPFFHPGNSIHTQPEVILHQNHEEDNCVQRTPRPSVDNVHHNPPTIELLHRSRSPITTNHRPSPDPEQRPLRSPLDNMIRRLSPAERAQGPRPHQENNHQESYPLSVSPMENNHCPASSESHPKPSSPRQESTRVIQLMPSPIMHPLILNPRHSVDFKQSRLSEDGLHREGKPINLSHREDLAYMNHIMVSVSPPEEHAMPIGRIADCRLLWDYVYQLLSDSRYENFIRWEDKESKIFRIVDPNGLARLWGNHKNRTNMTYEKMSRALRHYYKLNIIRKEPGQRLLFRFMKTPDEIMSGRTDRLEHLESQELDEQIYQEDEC
ETV5, sequence (P41161 whole entry): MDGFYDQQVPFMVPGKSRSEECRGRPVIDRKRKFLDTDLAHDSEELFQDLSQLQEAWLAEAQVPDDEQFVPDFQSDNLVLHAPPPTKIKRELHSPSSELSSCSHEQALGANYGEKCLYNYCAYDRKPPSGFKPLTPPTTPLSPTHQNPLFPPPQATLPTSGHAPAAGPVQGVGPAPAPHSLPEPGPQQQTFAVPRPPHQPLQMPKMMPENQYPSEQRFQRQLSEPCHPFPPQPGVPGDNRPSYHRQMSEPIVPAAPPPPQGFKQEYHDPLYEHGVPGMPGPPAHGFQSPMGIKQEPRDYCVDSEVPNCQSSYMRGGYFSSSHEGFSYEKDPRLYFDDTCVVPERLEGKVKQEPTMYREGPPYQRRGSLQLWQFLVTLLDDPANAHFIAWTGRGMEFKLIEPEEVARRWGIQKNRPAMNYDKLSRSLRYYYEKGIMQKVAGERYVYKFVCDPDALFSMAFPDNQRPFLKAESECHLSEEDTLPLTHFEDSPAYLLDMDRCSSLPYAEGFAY
SPIB, sequence (Q01892 whole entry): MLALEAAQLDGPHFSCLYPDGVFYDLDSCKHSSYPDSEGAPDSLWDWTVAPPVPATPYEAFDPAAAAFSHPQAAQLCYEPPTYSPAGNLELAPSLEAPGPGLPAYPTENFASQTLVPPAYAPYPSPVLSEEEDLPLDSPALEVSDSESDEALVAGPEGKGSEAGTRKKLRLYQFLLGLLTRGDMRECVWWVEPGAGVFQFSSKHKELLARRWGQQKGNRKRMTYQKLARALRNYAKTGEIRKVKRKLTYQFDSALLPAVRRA
ELF1, sequence (P32519 whole entry): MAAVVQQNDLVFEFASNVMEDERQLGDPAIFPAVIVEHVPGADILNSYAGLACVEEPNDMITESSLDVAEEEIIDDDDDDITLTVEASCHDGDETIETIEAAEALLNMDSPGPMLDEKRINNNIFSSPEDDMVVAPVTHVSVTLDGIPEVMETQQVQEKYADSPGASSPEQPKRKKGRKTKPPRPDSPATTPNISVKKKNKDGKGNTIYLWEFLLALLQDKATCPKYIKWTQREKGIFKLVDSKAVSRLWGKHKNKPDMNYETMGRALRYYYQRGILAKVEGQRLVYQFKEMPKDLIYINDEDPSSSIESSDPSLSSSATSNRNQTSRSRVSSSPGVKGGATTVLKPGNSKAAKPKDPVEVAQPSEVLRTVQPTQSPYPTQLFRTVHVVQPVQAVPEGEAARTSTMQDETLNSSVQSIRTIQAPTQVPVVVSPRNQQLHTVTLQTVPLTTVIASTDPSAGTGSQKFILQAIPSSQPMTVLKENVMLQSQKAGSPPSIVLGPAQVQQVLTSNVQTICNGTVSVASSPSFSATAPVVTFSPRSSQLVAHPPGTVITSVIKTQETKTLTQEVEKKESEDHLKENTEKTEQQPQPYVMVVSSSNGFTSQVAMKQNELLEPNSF
ETV1, sequence (P50549 whole entry): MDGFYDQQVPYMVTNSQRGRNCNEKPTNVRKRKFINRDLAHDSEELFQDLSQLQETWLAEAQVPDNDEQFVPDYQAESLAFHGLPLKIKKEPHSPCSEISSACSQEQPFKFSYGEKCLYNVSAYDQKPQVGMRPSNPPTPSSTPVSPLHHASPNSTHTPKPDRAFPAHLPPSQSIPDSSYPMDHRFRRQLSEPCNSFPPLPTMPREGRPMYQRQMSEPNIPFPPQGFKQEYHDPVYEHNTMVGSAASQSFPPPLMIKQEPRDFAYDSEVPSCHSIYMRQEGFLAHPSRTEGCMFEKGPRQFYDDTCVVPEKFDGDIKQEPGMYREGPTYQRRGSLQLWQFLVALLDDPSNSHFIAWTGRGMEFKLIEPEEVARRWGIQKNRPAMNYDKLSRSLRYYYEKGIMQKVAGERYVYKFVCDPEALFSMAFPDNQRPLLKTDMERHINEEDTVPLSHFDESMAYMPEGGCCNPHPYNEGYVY

With CATACA, the binding signal in the experiment with ELK1 is 1.04 fold enrichment (6-mer frequency, TF over GST control); with GABPA, 1.08 fold enrichment (6-mer frequency, TF over GST control); with ERG, 1.07 fold enrichment (6-mer frequency, TF over GST control); with ELF1 it was 1.06 fold enrichment (6-mer frequency, TF over GST control); with EHF it was 1.03 fold enrichment (6-mer frequency, TF over GST control); with SPIB, 1.08 fold enrichment (6-mer frequency, TF over GST control). Moreover, the binding signal with FEV was 1.07 fold enrichment (6-mer frequency, TF over GST control); with ETV5 it was 1.05 fold enrichment (6-mer frequency, TF over GST control); in the experiment with ELF4, 1.15 fold enrichment (6-mer frequency, TF over GST control); with ELK4, 1.06 fold enrichment (6-mer frequency, TF over GST control); with ETV2, 1.1 fold enrichment (6-mer frequency, TF over GST control); with ETV1, 1.02 fold enrichment (6-mer frequency, TF over GST control). For the same sequence, the binding signal is 1.15 fold enrichment (6-mer frequency, TF over GST control) in the experiment with ERF; 1.06 fold enrichment (6-mer frequency, TF over GST control) with ETS2; 1.05 fold enrichment (6-mer frequency, TF over GST control) in the experiment with SPDEF; 1.1 fold enrichment (6-mer frequency, TF over GST control) in the experiment with ETV7; 1.01 fold enrichment (6-mer frequency, TF over GST control) with ETV6.
